Test results reported in paper PMC3218832.

Key:
Assay in all cases: protein binding microarray; high values mean tight binding
Conditions in all cases: dsDNA, one strand shown
[1] = target: RELARELA (p65 homodimer) (Homo sapiens, UniProt Q04206 1-307)
[2] = target: p50p50 homodimer (Homo sapiens, UniProt P19838 7-356)
[3] = target: T1, p52p52 homodimer (Homo sapiens, UniProt Q00653 4-332)
T1 sequence: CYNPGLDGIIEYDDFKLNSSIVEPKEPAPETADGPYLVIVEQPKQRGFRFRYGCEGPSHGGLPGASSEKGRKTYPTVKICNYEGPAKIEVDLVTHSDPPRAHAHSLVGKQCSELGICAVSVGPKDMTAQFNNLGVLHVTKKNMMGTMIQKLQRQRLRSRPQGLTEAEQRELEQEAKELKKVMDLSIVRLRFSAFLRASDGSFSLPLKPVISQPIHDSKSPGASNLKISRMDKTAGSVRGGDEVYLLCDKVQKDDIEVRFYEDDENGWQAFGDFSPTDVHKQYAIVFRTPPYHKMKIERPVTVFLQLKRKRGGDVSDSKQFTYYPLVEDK

[4] = target: RELA (p65) subunit of heterodimer;p50 subunit (Homo sapiens;Homo sapiens, UniProt Q04206;P19838 1-307;7-356)
[5] = target: RELA (p65) subunit of heterodimer;p52 subunit (Homo sapiens;Homo sapiens, UniProt Q04206;Q00653 1-307;4-332)
[6] = target: RELB subunit;p50 subunit (Homo sapiens;Homo sapiens, UniProt Q01201;P19838 120-401;7-356)
[7] = target: T2, RELB subunit;p52 subunit (Homo sapiens;Homo sapiens, UniProt Q01201;Q00653 120-401;4-332)
T2 sequence 1: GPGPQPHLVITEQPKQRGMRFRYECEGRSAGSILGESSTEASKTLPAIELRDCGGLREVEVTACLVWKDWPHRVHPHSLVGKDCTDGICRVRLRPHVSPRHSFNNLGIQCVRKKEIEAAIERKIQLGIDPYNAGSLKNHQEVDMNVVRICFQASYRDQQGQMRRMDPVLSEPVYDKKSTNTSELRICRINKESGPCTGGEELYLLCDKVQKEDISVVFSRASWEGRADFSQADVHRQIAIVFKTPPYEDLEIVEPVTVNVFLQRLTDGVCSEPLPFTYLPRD
T2 sequence 2: T1 sequence

[8] = target: C-Rel subunit;p50 subunit (Homo sapiens;Homo sapiens, UniProt Q04864;P19838 1-285;7-356)
[9] = target: T3, C-Rel subunit;p52 subunit (Homo sapiens;Homo sapiens, UniProt Q04864;Q00653 1-285;4-332)
T3 sequence 1: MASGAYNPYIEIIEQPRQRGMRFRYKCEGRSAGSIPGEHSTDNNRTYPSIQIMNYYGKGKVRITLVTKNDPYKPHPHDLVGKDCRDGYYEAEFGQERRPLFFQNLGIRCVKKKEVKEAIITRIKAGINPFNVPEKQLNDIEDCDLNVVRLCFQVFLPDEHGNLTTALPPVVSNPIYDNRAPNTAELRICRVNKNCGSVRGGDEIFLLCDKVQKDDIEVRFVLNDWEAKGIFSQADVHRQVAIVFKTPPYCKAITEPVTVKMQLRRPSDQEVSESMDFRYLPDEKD
T3 sequence 2: T1 sequence

Chain of p50p50 homodimer (P19838 7-356): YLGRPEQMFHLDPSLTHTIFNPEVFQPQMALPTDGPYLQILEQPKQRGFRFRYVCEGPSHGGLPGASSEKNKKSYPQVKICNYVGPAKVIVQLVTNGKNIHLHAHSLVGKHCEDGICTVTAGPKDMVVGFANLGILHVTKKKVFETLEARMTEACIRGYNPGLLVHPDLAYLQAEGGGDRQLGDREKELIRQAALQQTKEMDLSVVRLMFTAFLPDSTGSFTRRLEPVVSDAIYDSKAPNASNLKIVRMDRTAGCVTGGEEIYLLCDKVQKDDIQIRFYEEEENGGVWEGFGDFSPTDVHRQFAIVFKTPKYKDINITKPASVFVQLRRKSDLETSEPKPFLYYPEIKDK
Chain of RELA (p65) subunit of heterodimer;p50 subunit (Q04206 1-307, chain 1 of 2): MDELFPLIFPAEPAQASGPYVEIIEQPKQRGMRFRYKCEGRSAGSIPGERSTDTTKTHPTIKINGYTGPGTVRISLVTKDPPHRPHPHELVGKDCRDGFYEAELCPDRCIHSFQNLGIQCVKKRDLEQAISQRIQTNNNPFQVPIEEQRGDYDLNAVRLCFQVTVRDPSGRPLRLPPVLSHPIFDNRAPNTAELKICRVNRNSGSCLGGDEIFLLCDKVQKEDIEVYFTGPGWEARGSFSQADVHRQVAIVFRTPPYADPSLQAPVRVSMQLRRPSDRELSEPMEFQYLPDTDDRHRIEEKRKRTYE
Chain of RELA (p65) subunit of heterodimer;p50 subunit (P19838 7-356, chain 2 of 2): as the sequence (P19838 7-356) above
Chain of RELARELA (p65 homodimer) (Q04206 1-307): as the sequence (Q04206 1-307, chain 1 of 2) above

Sequence | binding signal [1] | binding signal [2] | binding signal [3] | binding signal [4] | binding signal [5] | binding signal [6] | binding signal [7] | binding signal [8] | binding signal [9]
GGGTTCCTCCT | -0.196 z-score | -1.42 z-score | -0.584 z-score | -0.636 z-score | -0.6 z-score | -0.937 z-score | -0.638 z-score | -0.934 z-score | -0.467 z-score
AAGTGCCTCCC | -0.0547 z-score | -1.21 z-score | -0.495 z-score | -0.501 z-score | -0.793 z-score | -0.787 z-score | -0.731 z-score | -1.1 z-score | -0.788 z-score
GAGTGGATCCT | -0.466 z-score | -1.11 z-score | -0.663 z-score | -0.846 z-score | -1 z-score | -1.04 z-score | -0.919 z-score | -1.49 z-score | -0.92 z-score
AGGGTGCCCCT | -0.552 z-score | 0.473 z-score | 0.342 z-score | 0.511 z-score | 0.658 z-score | 0.571 z-score | 1.16 z-score | 0.426 z-score | 0.644 z-score
AAATTTGCCCT | 0.9 z-score | -0.198 z-score | -0.202 z-score | 0.0394 z-score | -0.125 z-score | -0.452 z-score | -0.337 z-score | 0.26 z-score | 0.00992 z-score
CAAGGTACCCT | -0.567 z-score | -0.267 z-score | -0.0886 z-score | -0.499 z-score | -0.317 z-score | -0.0446 z-score | -0.391 z-score | -0.833 z-score | -0.57 z-score
CGATATTTCCT | 0.574 z-score | -0.558 z-score | -0.405 z-score | -0.302 z-score | -0.495 z-score | -0.725 z-score | -0.422 z-score | -0.166 z-score | -0.154 z-score
